Screens: PubChem, National Center for Advancing Translational Sciences (NCATS)
HPGD inh: blocks human HPGD enzyme activity; P15428; purified HPGD, NADH fluorescence kinetic, PGE2 substrate; Potency, µM, usual class: inhibitors; 150,000 tested, 4.3% active
Target sequence (P15428 whole entry, looked up): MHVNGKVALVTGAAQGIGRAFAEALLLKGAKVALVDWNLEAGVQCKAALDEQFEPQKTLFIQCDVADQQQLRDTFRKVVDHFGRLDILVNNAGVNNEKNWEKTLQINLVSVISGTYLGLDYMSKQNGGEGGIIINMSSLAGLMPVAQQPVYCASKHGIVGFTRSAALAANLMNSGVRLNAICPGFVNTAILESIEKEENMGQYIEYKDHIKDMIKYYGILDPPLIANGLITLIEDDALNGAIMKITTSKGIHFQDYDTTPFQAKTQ
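NADH formation kinetics: reaction with 30 uM PGE2 and 1 mM NAD+ (final), 20 nM enzyme, Tris-HCl pH 8 with Tween 20, after 15 min compound preincubation at room temperature. Fluorescence change, last versus first of five reads.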
IMPase inh: IMPase inhibition in cells; P97697; CHO-M1 cells, IP1 accumulation, HTRF TR-FRET ratio; inhibition (IP1 accumulation), % at 46.1 µM; 120,000 tested, under 10 active; AID 901; active = well fitted curve in the direction sought with a large enough effect in the signal ratio, not every such curve was filed as active; inconclusive = small, poorly fitted or top-dose-only effect, or a change in a side signal; inactive = no such curve, though single readings can be large or run the other way; the % refers to the signal ratio;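 note: cells stimulated with carbachol in lithium chloride buffer; higher means more IMPase inhibition seen as more IP1 and lower FRET ratio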
Target sequence (P97697 whole entry, looked up): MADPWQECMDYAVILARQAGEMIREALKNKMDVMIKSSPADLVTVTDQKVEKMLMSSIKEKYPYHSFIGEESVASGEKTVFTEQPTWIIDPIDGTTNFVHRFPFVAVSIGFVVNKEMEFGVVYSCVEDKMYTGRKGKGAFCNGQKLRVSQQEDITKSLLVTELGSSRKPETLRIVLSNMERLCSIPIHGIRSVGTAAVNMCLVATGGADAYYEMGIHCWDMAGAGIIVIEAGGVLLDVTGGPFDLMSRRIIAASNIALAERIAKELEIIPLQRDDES
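In this qHTS, compounds (final up to 46 uM) act on CHO-M1 cells that are then activated through the M1 receptor with carbachol, in pH 7.4 buffer containing 50 mM LiCl, for 30 min. IP1 accumulation is quantified by the IP-One immunoassay.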
ALDH1A1 block: ALDH1A1 (human) enzyme inhibition; Purified ALDH1A1, NADH fluorescence, propionaldehyde substrate; Potency, µM (highest dose often 75.3 µM), usual class: inhibitors; 220,000 tested, 7.3% active; AID 1030
HPGD inh cf: human HPGD enzyme inhibition, confirmation; Potency, µM (highest dose often 57.1 µM), actives largely listed as inhibitors; 90 tested, 90% active; shares compounds with HPGD inh; recombinant HPGD, NADH fluorescence, PGE2 substrate; calls by dose curve
Each line names hits and unclear results; the compound was inactive in the other large screens (follow-up assays come after a bar, where shown). This is a sample that favours compounds with a hit; in the whole collection about 9% have one here. Unless noted, calls come from the whole dose curve; as a rule, active = well fitted inhibition curve with a large enough effect (not every such curve was filed as active); inconclusive = small, poorly fitted or top-dose-only effect, or another doubt; inactive = no such curve, though single readings can be large or run the other way.

CC(C)Nc1c([N+](=O)[O-])c(=O)oc2ccccc12	none (no result: HPGD inh, IMPase inh)
Cc1cc2ccccc2n1CCNC(=O)c1ccccc1F	none (no result: HPGD inh, ALDH1A1 block)
O=C1CN(S(=O)(=O)c2cc(Cl)ccc2Cl)CCN1	none (no result: HPGD inh, IMPase inh)
O=C(CNc1cc(S(=O)(=O)N2CCOCC2)ccc1N1CCCC1)NCc1ccco1	none (no result: HPGD inh, IMPase inh)
Cc1cccc(-n2c(-c3ccccc3)cn3c4c(=O)[nH]c(=O)n(C)c4nc23)c1	none (no result: HPGD inh, ALDH1A1 block)
Cc1ccc(NC(=O)NC(=O)N(C(C)C)S(=O)(=O)c2ccc(C)cc2)cc1	none (no result: HPGD inh, IMPase inh)
[S-]C(=Nc1ccc(Cl)cc1)N[n+]1ccccc1	HPGD inh 6.3µM (no result: IMPase inh)
Cc1cccc(C)c1NC(=O)CN1CCN(CCCC(c2ccc(F)cc2)c2ccc(F)cc2)CC1	none
Fc1ccccc1CSc1nc2ncc(Br)cc2[nH]1	HPGD inh 0.794µM | HPGD inh cf 0.631µM
Cc1cccc(C)c1Nc1oc(-c2ccccc2)nc1-c1ccccc1	none (no result: IMPase inh)
O=C(N/N=C/c1ccc(O)cc1O)c1cc(-c2ccccc2)n[nH]1	ALDH1A1 block inconclusive (no result: IMPase inh)
C[C@H]1Cc2c(-c3ccccc3)nc3c(c2CO1)CN(C(=O)c1cccnc1)CC3	none (no result: IMPase inh)
O=C(CSc1nnc(CNc2ccc(F)cc2)n1-c1ccccc1)N1CCOCC1	none
COc1ccc(-c2cc(C(F)(F)F)n3nc(C(=O)N4CCCCC4)cc3n2)cc1OC	HPGD inh 0.501µM, IMPase inh inconclusive | HPGD inh cf 0.282µM
CCOC(=O)c1c(NC(=O)Nc2ccc(F)cc2)sc2c1CCN(C)C2	none (no result: HPGD inh, IMPase inh)
O=C(NC(=S)Nc1ccc(S(=O)(=O)N2CCCCCC2)cc1)c1cccs1	ALDH1A1 block 13µM (no result: IMPase inh)
CCCCCCCCCCCCCCCC(=O)NC(C)C(=O)O (stereo not given)	none (no result: IMPase inh)
CCOC(=O)c1cc(-c2nnc(SCC(=O)Nc3ccc(F)cc3)o2)c(C)nc1C	HPGD inh 14µM, ALDH1A1 block 10µM
CCN(CC)C(=O)c1sc2nc(-c3cccs3)cc(-c3ccc(Cl)cc3)c2c1N	HPGD inh 6.31µM, IMPase inh inconclusive, ALDH1A1 block inconclusive | HPGD inh cf 10µM
CCNC(=O)CON=C1c2ccccc2-c2ccccc21	none (no result: IMPase inh)
CNc1c(N)c(=O)oc2ccccc12	none (no result: HPGD inh, IMPase inh)
CC(C)(C)c1cc(Br)c(O)c(N=Nc2ccc(S(=O)(=O)N3CCOCC3)cc2)c1	none (no result: HPGD inh, IMPase inh)
Cc1c(C(=O)COC(C)(C)C)[nH]c2ccccc12	HPGD inh 4.5µM, ALDH1A1 block 6.3µM
CCN(CC)S(=O)(=O)c1ccc(N2CCOCC2)c(NC(=O)Cc2ccc(Cl)cc2)c1	ALDH1A1 block 25µM (no result: HPGD inh)
CCCCOc1ccc(OCCNS(=O)(=O)N(C)C)cc1	none
CCOc1ccc(C2C(C#N)=C(N)N(c3sc4c(c3C#N)CCCC4)C3=C2C(=O)CCC3)cc1 (stereo not given)	ALDH1A1 block inconclusive
Cc1ccc(CCNC(=O)C2CCC(CNc3c(N4CCC(C)CC4)c(=O)c3=O)CC2)cc1 (stereo not given)	HPGD inh inconclusive (no result: IMPase inh) | HPGD inh cf 14.1µM
O=c1/c(=C\c2ccc(O)cc2)sc2n1C(c1ccccc1)C(c1ccccc1)=NN=2 (stereo not given)	HPGD inh 16µM, ALDH1A1 block 8.9µM
O=C1NN(c2ccccc2)C(=O)/C1=C/c1cccs1	ALDH1A1 block inconclusive (no result: IMPase inh)
COc1ccc(Cn2nnnc2C(c2cccs2)N2CCCCCC2)cc1 (stereo not given)	IMPase inh inconclusive, ALDH1A1 block 12.6µM
COCCNC(=O)C1CCC(Cn2c(=S)[nH]c3ccccc3c2=O)CC1 (stereo not given)	HPGD inh 1.78µM | HPGD inh cf 1.12µM
Cc1ccc(S(=O)(=O)N(C)c2ccc(C(=O)N3CCC(C(N)=O)CC3)cc2)cc1	HPGD inh 28.2µM | HPGD inh cf inconclusive
CCOCCCn1c(=N)c(S(=O)(=O)c2ccc(C)cc2)cc2c(=O)n3cccc(C)c3nc21	none (no result: HPGD inh, ALDH1A1 block)
NC(=O)CCC1NC(=S)N(Cc2ccccc2)C1=O (stereo not given)	none (no result: HPGD inh, IMPase inh)
CSc1ccccc1NC(=O)CN(C)CC(=O)Nc1ccc(N2CCOCC2)cc1	none (no result: HPGD inh, IMPase inh)
COc1ccc(OC)c(C(c2nnnn2CCC(C)C)N2CCN(C(=O)c3ccco3)CC2)c1 (stereo not given)	none
Cc1oc(-c2cccc(Cl)c2)nc1CSc1nc2c(c(=O)[nH]1)CCC2	HPGD inh 0.562µM (no result: IMPase inh) | HPGD inh cf 1.26µM
CCOC(=O)c1[nH]c2ccccc2c1NC(=O)C(C)(C)C	HPGD inh inconclusive, ALDH1A1 block inconclusive
CCOC(=O)c1cn(CC(=O)Nc2ccc(OC)cc2OC)nn1	none (no result: HPGD inh, IMPase inh)
O=C(NCc1ccco1)c1ccc2c(c1)C(=O)N(C1CCCCC1)C2=O	ALDH1A1 block inconclusive
O=C(CSc1nc2ncc(Br)cc2[nH]1)c1cccc([N+](=O)[O-])c1	HPGD inh 7.94µM, ALDH1A1 block inconclusive | HPGD inh cf 2.24µM
Cc1cc(=O)cc(C)n1-c1ccc(O)cc1	none (no result: HPGD inh, IMPase inh)
O=C(NCCc1ccccc1)C1CCC(CNc2c(N3CCCCC3)c(=O)c2=O)CC1 (stereo not given)	HPGD inh 6.31µM (no result: IMPase inh) | HPGD inh cf 6.31µM
COC(=O)c1c(NC(=O)CN2CCCc3ccccc32)sc(C)c1C	ALDH1A1 block 20µM (no result: IMPase inh)
CCOc1cccc(C(=O)NC(=S)Nc2cccc(NC(=O)c3ccccc3Cl)c2)c1	ALDH1A1 block 1.4µM (no result: IMPase inh)
Cc1nn(C)c(C(=O)N/N=C/c2cccc3ccccc23)c1Cl	none (no result: IMPase inh)
COc1ccc(Cc2nnc(NC(=O)c3c(-c4ccccc4)noc3C)s2)cc1OC	ALDH1A1 block 32µM
CC(CCc1ccccc1)NC(=O)COC(=O)c1cc(NS(=O)(=O)c2ccc(Cl)c([N+](=O)[O-])c2)ccc1O (stereo not given)	none (no result: IMPase inh)
Cc1ccccc1NC(=O)CNc1ccc(Cl)c(C(F)(F)F)c1	ALDH1A1 block inconclusive (no result: HPGD inh)
CC1=CC(C)(C)[N+](C)=CN1c1ccccc1	none (no result: IMPase inh)
NC(=O)[C@@H]1CCCN1Cc1nc(-c2ccc(C(F)(F)F)cc2)no1	none (no result: HPGD inh, IMPase inh)
CC1CCN(c2c(NCC3CCC(C(=O)NCCc4ccccc4)CC3)c(=O)c2=O)CC1 (stereo not given)	HPGD inh 6.31µM (no result: IMPase inh) | HPGD inh cf 6.31µM
Cc1ccc2c(c1)/C(=N/N1C(=O)c3ccccc3C1=O)C(=O)N2	none (no result: IMPase inh)
O=C(COC(=O)/C=C/c1ccc([N+](=O)[O-])cc1)NCc1ccc2c(c1)OCO2	none (no result: HPGD inh, IMPase inh)
O=C(NCCc1ccc(Cl)cc1)C1CCC(CNc2c(N3CCCCC3)c(=O)c2=O)CC1 (stereo not given)	none (no result: IMPase inh) | HPGD inh cf 17.8µM
CCCCCCCC/C=C\C/C=C\C/C=C\CCCC(=O)NCCO	none (no result: IMPase inh)
O=C(CN1C(=O)C(=O)N(C2CCCC2)C1=O)Nc1ccc(N2CCOCC2)cc1	none (no result: HPGD inh, IMPase inh)
Nn1c(SCC(=O)Nc2ccc3c(c2)OCO3)nnc1C1CCCCC1	none
O=C(c1sc2cc(F)ccc2c1Cl)N1CCN(c2ccccc2)CC1	ALDH1A1 block inconclusive (no result: IMPase inh)
CC(C)C[C@@H](C=O)NC(=O)[C@H](CC(C)C)NC(=O)[C@H](CC(C)C)NC(=O)OCc1ccccc1	ALDH1A1 block 14µM (no result: HPGD inh, IMPase inh)
COc1ccc(S(=O)(=O)N2CCC(C(=O)N3CCCC3)CC2)cc1	none
FC(F)(F)c1nnc2sc(-c3ccncc3)nn12	none
CCN(CC(=O)NCc1ccc(F)cc1)Cc1nc2cc(Cl)ccc2c(=O)[nH]1	HPGD inh 32µM, ALDH1A1 block 22µM
